Sampled rows, rich in hits. Any-hit rate of the full collection: about 0.52%.
RGS4 inhibitor = human RGS4 inhibition. P49798. Potency, µM (series often up to 114 µM), for the others: top-dose activity change, negative = inhibition, most hits filed as inhibitors. Transcreener GDP fluorescence polarization, RGS4-accelerated GTP hydrolysis. AID 504845. 0.039% of 390,000 active; note: nearly all actives have a fitted effect of over 75% in size
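MLSMR compounds (23 nl, pin-transferred) preincubated 10 min at room temperature with a 500nM (2x) first reagent, then RGS4 at 900nM (2x) plus Transcreener GDP mix added; fluorescence polarization (620/688 nm) read before and after 90 min at 30 °C.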
Chronic BCR inh = chronic active BCR signaling inhibition | AID 493014 | ABC-DLBCL IkBa-CBG/CBR reporter, luminescence ratio, 4 h | Potency, µM (titrated, usually from 46.1 µM), without a hit: top-dose activity change, negative = inhibition, actives largely listed as inhibitors | 0.05% of 340,000 active; active = well fitted inhibition curve with a large enough effect in the signal ratio, with a control signal flat, not every such curve was filed as active; inconclusive = small, poorly fitted or top-dose-only effect, or effect the other way, or a change in a side signal; the % refers to the signal ratio;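 note: plate controls were basal doxycycline-induced cells for no effect and cells given 10 µM MG132 for full effect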
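Compounds up to 46 uM were incubated four hours with TMD8 cells whose green CBG68 luciferase is fused to IkappaBalpha; red CBR luminescence normalised the signal, and concentration-effect curves were fitted to fusion, red and ratio data.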
USP2a block = inhibitors of human ubiquitin-specific protease USP2a. O75604. USP2 core, Ub-CHOP2 coupled fluorogenic reporter, 485/531. Potency, µM (top dose mostly 38.3 µM), without a hit: at the top dose activity change, negative = inhibition, most hits filed as inhibitors. 0.01% of 330,000 active. AID 463254;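 note: plate controls were DMSO wells for no effect and full inhibition by NEM control for full effect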
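Cell-free coupled assay: 10nM USP2 core preincubated 30min RT with compound in Tris-HCl pH 8.0/CaCl2/CHAPS buffer, then 25nM Ub-CHOP2 and 25nM reporter substrate; fluorescence (Ex 485/Em 531) read after 60min RT, normalized to NEM inhibition, concentration-response curves fitted.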
Eya2 phos inh = Eya2 (human) phosphatase inhibition | recombinant Eya2, OMFP fluorescence dephosphorylation (OMFP is methylfluorescein phosphate) | O00167 | Potency, µM (highest dose often 76.9 µM), without a hit: at the top dose activity, negative = inhibition, usual class: inhibitors | 0.006% of 330,000 active
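Eya2 (0.2 uM) preincubated 10 min at ambient with compound, then OMFP substrate added at 50 uM; 10 min reaction in 50 mM HEPES pH 7.5, 50 mM NaCl, 5 uM MgCl2, 0.05% BSA, 1 mM DTT. Fluorescence read at Ex 485/Em 525 nm.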
uPA generation = inhibitors of cell surface uPA generation. cell surface uPA generation assay, qHTS. Potency, µM (doses to about 38.3 µM), for the others: top-dose activity change, negative = inhibition, actives largely listed as inhibitors. 0.31% of 330,000 active; active = well fitted inhibition curve with a large enough effect; inconclusive = small, poorly fitted or top-dose-only effect; inactive = no such curve, though single readings can be large or run the other way; tested in mouse RAW 264.7 cells; note: nearly all actives have a fitted effect of over 55% in size
GCN5L2 inh = inhibitors of human GCN5L2 histone acetyltransferase; GCN5L2 HAT assay, ThioGlo1 CoA-SH fluorescence; Q92830; 0.21% of 390,000 active; Potency, µM (titrated, usually from 58.9 µM), inactives show at the top dose activity change, negative = inhibition, most hits filed as inhibitors; AID 504327
Target sequence (Q92830 whole entry, looked up): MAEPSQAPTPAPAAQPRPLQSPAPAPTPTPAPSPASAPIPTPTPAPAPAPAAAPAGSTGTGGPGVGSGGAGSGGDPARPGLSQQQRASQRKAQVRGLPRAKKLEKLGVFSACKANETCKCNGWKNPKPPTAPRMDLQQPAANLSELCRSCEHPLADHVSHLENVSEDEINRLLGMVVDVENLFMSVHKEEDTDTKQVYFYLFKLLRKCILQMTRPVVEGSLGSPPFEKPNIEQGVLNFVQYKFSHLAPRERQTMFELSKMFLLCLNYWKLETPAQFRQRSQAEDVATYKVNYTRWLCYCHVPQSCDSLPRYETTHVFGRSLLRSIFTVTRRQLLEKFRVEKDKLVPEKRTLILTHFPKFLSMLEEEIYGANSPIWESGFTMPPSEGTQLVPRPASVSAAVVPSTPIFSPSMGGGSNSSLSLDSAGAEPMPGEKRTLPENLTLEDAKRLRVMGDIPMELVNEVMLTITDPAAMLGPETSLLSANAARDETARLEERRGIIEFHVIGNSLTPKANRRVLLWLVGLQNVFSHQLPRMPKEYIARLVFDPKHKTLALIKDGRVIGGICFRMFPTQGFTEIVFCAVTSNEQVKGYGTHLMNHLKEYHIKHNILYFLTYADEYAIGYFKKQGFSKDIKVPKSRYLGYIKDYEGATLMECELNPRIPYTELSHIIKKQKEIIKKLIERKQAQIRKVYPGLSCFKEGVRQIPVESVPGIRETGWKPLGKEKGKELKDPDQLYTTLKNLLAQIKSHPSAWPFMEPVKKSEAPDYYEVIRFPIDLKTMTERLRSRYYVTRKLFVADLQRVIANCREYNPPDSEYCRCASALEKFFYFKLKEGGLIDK
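Enzyme at 20nM final was mixed with library compounds for 15 min at room temperature. Peptide H3(1-25) at 75uM, acetyl-CoA at 70uM and ThioGlo1 at 50uM were then added. Plates were read immediately and after 20 min (Ex340nm/Em540nm).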
Starred values were filed as active, the others as inactive; ? = inconclusive; . = no result shown; ! = not active in a repeat; [ ] = another dose, or the depositor's remark. Unless noted, calls come from the whole dose curve; as a rule, active = well fitted curve in the direction sought with a large enough effect; inconclusive = small, poorly fitted or top-dose-only effect, or another doubt; inactive = no such curve, though single readings can be large; an effect the other way counts as inactive or inconclusive. Unless noted, % is set by controls: 0 for no effect and ±100 for the full control effect; potency is the fitted concentration of half-maximal effect.

SMILES	RGS4 inhibitor	Chronic BCR inh	USP2a block	Eya2 phos inh	uPA generation	GCN5L2 inh
COc1ccc(C2CC(=O)N3CN(c4ccc(C)c(Cl)c4)CSC3=C2C#N)cc1 (centres undefined)	?	2%	2%	0%	-22%	28µM*
C=C(c1ccc(C(=O)O)cc1)c1cc2c(cc1C)C(C)(C)CCC2(C)C	.	.	.	.	.	6.3µM*
Nc1ccc(-c2nc3ccc(N)cc3o2)cc1	-26%	?	-1%	11%	7.9µM*	?
COc1ccc(-c2cc(C(=O)Nc3ccc(C)c(C)c3)no2)cc1	-29%	-1%	1%	-11%	-13%	9%
CCCSc1nc(C)c(C(C)=O)cc1C#N	-5%	18µM*	0%	20%	-7%	-2%
COc1ccc(CN2CSC(=S)N(Cc3ccc(OC)cc3)C2)cc1	-11%	16µM*	-1%	4%	?	-6%
CCOC(=O)c1c(C)[nH]c(CCC(=O)Nc2cc(C)ccc2OC)c1C	-3%	.	.	.	.	1%
COC(=O)N1CC=CC1(C)C(=O)NCc1cc(F)cc(C(F)(F)F)c1 (centres undefined)	-9%	-10%	0%	6%	7.9µM*	-3%
Brc1ccc2c(c1)C(C1=NCCN1)c1ccccc1CS2 (centres undefined)	20%	-1%	3%	0%	0.5µM*	0%
COc1cc(C(=O)NCCOc2cc(C)cc(C)c2)cc(OC)c1OC	16%	?	0%	6%	2.5µM*	7%
CCCOC(=O)c1c(-c2ccccc2)c(-c2ccccc2)nn(C)c1=O	-38%	.	.	.	.	-11%
C[n+]1ccc(/C=C/c2ccc(Br)cc2)cc1	-35%	1%	0%	1%	-6%	-21%
COc1cccc(N/C=C/C(=O)c2ccc(Cl)cc2)c1	0%	?	5%	-1%	-7%	-5%
Cc1nc2c(-c3ccc(F)cc3)cnn2c(N)c1-c1ccccc1	-2%	?	1%	-5%	3.2µM*	-1%
CC(=O)Oc1cc(C(=O)OCC(=O)NC23CC4CC(CC(C4)C2)C3)cc(OC(C)=O)c1OC(C)=O	-26%	.	.	.	10µM*	.
CC(C)n1ncc2c(C(=O)N3CCN(c4ccccc4)CC3)cc(-c3ccccc3)nc21	16%	0%	-2%	17%	4%	-1%
CC1CCC(C(C)C)C(OC(=O)Cn2c(-c3ccc(F)cc3)[n+](C)c3ccccc32)C1 (centres undefined)	1%	?	1%	-6%	-7%	1%
O=C(NCC(=O)N1CC=C(c2ccccc2)CC1)c1ccc(OC(F)F)cc1	-2%	-1%	10%	?	?	-13%
COc1ccc(CCNC(=O)Cc2c(C)c3ccc(O)c(C)c3oc2=O)cc1OC	17%	.	.	.	.	-11%
O=C1OCCN1C(=O)[C@H]1[C@H](c2ccccc2)C(c2ccccc2)=NN1c1ccccc1	-1%	-2%	-3%	5%	-8%	28µM*
C[C@H]1O[C@@H](O[C@H]2[C@@H](O)C[C@H](O[C@H]3[C@@H](O)C[C@H](O[C@H]4CC[C@@]5(C)[C@H](CC[C@@H]6[C@@H]5C[C@@H](O)[C@]5(C)[C@@H](C7=CC(=O)OC7)CC[C@]65O)C4)O[C@@H]3C)O[C@@H]2C)C[C@H](O)[C@@H]1O	1.7µM*!	?	2%	4%	1%	-4%
CC(C)Oc1cccc(-c2nnc(SCC(=O)Nc3ccc4c(c3)OCCO4)n2N)c1	4%	-3%	-1%	-12%	.	25µM*
Cc1c(C)c2c(OCC(=O)N3CCC(C(=O)O)CC3)cc3c(c2oc1=O)CCC(C)(C)O3	15%	-11%	-1%	-16%	-2%	16µM*
Cn1ncc(S(=O)(=O)Cc2ccccc2)c(Br)c1=O	2.7µM*	.	.	9%	.	-20%
COc1ccc(CC(=O)Nc2c(C(=O)Nc3ccc(F)cc3)oc3ccccc23)cc1OC	-7%	.	.	.	.	-4%
SMILES	RGS4 inhibitor	Chronic BCR inh	USP2a block	Eya2 phos inh	uPA generation	GCN5L2 inh
Cc1ccc(N2C(=O)CS(=O)(=O)C23C(=O)N(Cc2ccc(Cl)cc2)c2ccccc23)cc1C (centres undefined)	-21%	.	.	.	.	7%
CCc1ccc(S(=O)(=O)/N=C2\C=C(NS(=O)(=O)c3ccccc3)C(=O)c3ccccc32)cc1	-7%	?	-9%	17%	-9%	?
Cc1ccc(C)c(OCCC(=O)OCC(=O)N2CCN(S(=O)(=O)c3ccc(Cl)cc3)CC2)c1	17%	?	0%	-2%	10µM*	-7%
CCOc1ccccc1Oc1nc(C)nc2c1oc1ccccc12	7%	13µM*	.	.	.	1%
Cc1ccccc1Nc1c(-c2cccc(N(C)C)c2)nc2ccc(Br)cn12	5%	.	.	.	.	-10%
CCC(C)Sc1cc(-c2nc3ccc(C)cn3c2NCc2ccccc2)ccc1OC (centres undefined)	8%	.	.	.	4.5µM*	.
COc1ccc(Cn2c(=O)c3[nH]cnc3n(-c3ccccc3C)c2=O)cc1	-2%	16µM*	-1%	3%	-11%	-6%
Cc1noc(/C=C/c2cccnc2)c1[N+](=O)[O-]	-44%	?	3%	4%	7.9µM*	3%
Cc1ccc(-c2cc(C(=O)N3CC(C)OC(C)C3)c3ccccc3n2)o1 (centres undefined)	-37%	-3%	-2%	-14%	-5%	22µM*
Cc1ccc(C2=NN(CC(=O)NC(C)c3ccccc3)C(=O)CC2)cc1 (centres undefined)	24%	-17%	.	.	.	13%
CCCCCCCCCCCCCCCCC(C(=O)O)C(O)(CC(=O)O)C(=O)O (centres undefined)	.	.	.	.	.	1.1µM*
Cc1cccc(CNc2ccnc(-c3ccoc3)n2)c1	.	.	.	.	.	-5%
CCC1(C)Cc2sc3c(=O)[nH]c(=S)[nH]c3c2CO1 (centres undefined)	?	13%	0%	2%	-2%	25µM*
Cc1cc2c(cc(C(=O)OCC(=O)NCc3cccs3)n2C(C)C)o1	-27%	8.2µM*	-2%	-20%	?	-3%
COC(=O)c1cccc(-n2sc3ccccc3c2=O)c1	-142%	?	0%	-14%	-25%	1.6µM*
CN(C)c1cccc(C(=O)Nc2ccc(-c3nc4ccccc4s3)cc2)c1	-21%	-1%	.	.	.	3%
CN(Cc1ccco1)c1cc(-c2ccoc2)ncn1	.	.	.	.	.	32µM*
COc1ccccc1CCNS(=O)(=O)c1ccc(N2CCCCS2(=O)=O)cc1	1%	.	.	.	.	-8%
O=C(CN1C(=O)c2cccc3cccc1c23)Nc1cccnc1	-18%[11.4 µM]	-7%	1%	5%	-6%	-11%
